Assay results published in the supplement of paper PMC6555819.

Experiments:
Assay in all cases: PBM binding z-score (relative to random genomic background probes); higher = stronger binding; sequences stand for … in GC…GCGATTGACAGCGTAGAATGAAGG
[1] = test system: PPARg:RXRa DBDmut IVT, anti-RXR (DBD mutation: RXRa K156A/R161A, NR concentration 270 nM, RXRa partner concentration 90 nM)
Summary of the method: (§1)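 Random background probes are the reference for binding z-scores. These scores derive from regression-normalized fluorescence on custom Agilent 4×180K protein-binding microarrays incubated 1 h with ligand-free nuclear receptor dimers. Binding was detected with antibodies against each partner (one per run).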

[2] = test system: PPARg:RXRa IVT, anti-PPARg (NR concentration 270 nM, RXRa partner concentration 90 nM)
Summary of the method: as §1

[3] = test system: PPARg DBDmut:RXRa IVT, anti-PPARg (DBD mutation: PPARg1 K132A/R137A, NR concentration 270 nM, RXRa partner concentration 90 nM)
Summary of the method: as §1

[4] = test system: PPARg DBDmut IVT, anti-PPARg (DBD mutation: PPARg1 K132A/R137A, NR concentration 270 nM)
Summary of the method: as §1

[5] = test system: PPARg homodimer (NR concentration 180 nM)
Summary of the method: as §1

[6] = test system: PXR:RXRa (NR concentration 270 nM, RXRa partner concentration 90 nM)
Summary of the method: as §1

[7] = test system: PXR homodimer (NR concentration 270 nM)
Summary of the method: as §1

[8] = test system: RARa:RXR (NR concentration 270 nM, RXRa partner concentration 90 nM)
Summary of the method: as §1

[9] = test system: RARa homodimer (NR concentration 270 nM)
Summary of the method: as §1

[10] = test system: RARb:RXRa (NR concentration 270 nM, RXRa partner concentration 90 nM)
Summary of the method: as §1

[11] = test system: RARb homodimer (NR concentration 270 nM)
Summary of the method: as §1

[12] = test system: RARg:RXRa (NR concentration 270 nM, RXRa partner concentration 90 nM)
Summary of the method: as §1

[13] = test system: RARg homodimer (NR concentration 270 nM)
Summary of the method: as §1

[14] = test system: RXRa DBDmut IVT, anti-RXR (DBD mutation: RXRa K156A/R161A, NR concentration 90 nM)
Summary of the method: as §1

[15] = test system: RXRa homodimer (NR concentration 180 nM)
Summary of the method: as §1

[16] = test system: THRa homodimer (NR concentration 90 nM)
Summary of the method: as §1

[17] = test system: VDR homodimer (NR concentration 270 nM)
Summary of the method: as §1

[18] = test system: VDR:RXRa (NR concentration 270 nM, RXRa partner concentration 90 nM)
Summary of the method: as §1

| Sequence | PBM binding z-score [1] | PBM binding z-score [2] | PBM binding z-score [3] | PBM binding z-score [4] | PBM binding z-score [5] | PBM binding z-score [6] | PBM binding z-score [7] | PBM binding z-score [8] | PBM binding z-score [9] | PBM binding z-score [10] | PBM binding z-score [11] | PBM binding z-score [12] | PBM binding z-score [13] | PBM binding z-score [14] | PBM binding z-score [15] | PBM binding z-score [16] | PBM binding z-score [17] | PBM binding z-score [18] |
| --- | --- | --- | --- | --- | --- | --- | --- | --- | --- | --- | --- | --- | --- | --- | --- | --- | --- | --- |
| TATACATGGTCAAAGGCCAGAGTACGAATGTCGA | -0.282 | 1.86 | 1.66 | 0.812 | 0.786 | 0.255 | 0.252 | 0.943 | 0.241 | 1.6 | 1.31 | 1.59 | 1.67 | -0.652 | 1.39 | -0.46 | 0.302 | – |
| AATACAGGGTCATCCTAGGCCAGAGTACGCACAG | 2.5 | 4.16 | 1.89 | 1.39 | 2.39 | 5 | 0.711 | 4.8 | 1.41 | 4.46 | 3.81 | 5.57 | 4.83 | 3.9 | 6.16 | 1.97 | 3.52 | – |
| GCGACTGGGGCAAAGCAGGTCACCATAAGGTTGG | 3.8 | 4.81 | 0.568 | -0.842 | 1.51 | 3.05 | -0.164 | 2.96 | -0.0737 | 2.42 | 3.27 | 2.56 | 2.37 | -0.174 | 2.09 | 1.37 | 0.256 | – |
| CGTCAAAGTTCAATTAAGGTAACGTAAAGCACGC | 0.465 | 2 | 1.09 | 1.89 | 3.06 | 5.26 | 3.98 | 3.88 | 1.69 | 4.78 | 3.89 | 5.26 | 5.98 | 4.4 | 3.67 | 2.51 | 3.71 | – |
| CCTAGTTGGTCAACGTCACACACGCTATAGGTAC | 2.03 | 1.8 | 0.867 | 0.424 | 1.37 | 0.444 | 0.536 | 0.716 | 1.34 | 1.21 | 1.13 | 0.774 | 1.18 | 0.857 | 0.526 | 0.632 | 0.435 | – |
| CCTTACGGGTCACTCGAGGTTATAGCATCGGAGT | 2.22 | 3.7 | 0.422 | 0.0524 | 1.69 | 5.71 | 0.375 | 3.69 | 0.443 | 3.91 | 3.27 | 4.49 | 3.78 | 1.69 | 4.75 | 0.632 | 2.08 | – |
| CAAACTAGGTCATGAGGTCAAAGTCCGCTTCCCG | 8.1 | 8.5 | 2.32 | 1.99 | 5.08 | 5.91 | 4.28 | 6.92 | 2.05 | 5.03 | 5.22 | 7.26 | 6.81 | 3.45 | 7.98 | 4.88 | 5.84 | – |
| ATATGCAGGTTAGCTGGGGTCATTCAGACTAGGC | 2.79 | 2.76 | 0.943 | 1.03 | 1.18 | 6.31 | 2.68 | 5.26 | 0.349 | 3.15 | 3.72 | 4.14 | 3.11 | 1.89 | 5.56 | 2.98 | 4.17 | – |
| CGAACTAGATCAGAACAGGACAGTGAAGGATGAT | 0.901 | 0.144 | 0.0731 | 0.309 | 0.437 | -0.412 | 0.0691 | -0.383 | 0.626 | -0.179 | 0.0748 | -0.355 | 0.431 | 0.063 | 0.00592 | -0.243 | -0.111 | – |
| CGTCCAAGGTCATAGGAGGTCAGAGAAGACAGAT | 3.19 | 4.81 | 1.6 | 0.958 | 3.89 | 6.83 | 4.38 | 6.6 | 1.92 | 5.51 | 5.31 | 6.78 | 7.13 | 4.15 | 6.71 | 3.44 | 4.23 | – |
| GGAACGTGGGCATTCGAGTTGATAGCATGGCGAT | -0.654 | -0.803 | -0.387 | -0.8 | -0.877 | -0.129 | -0.516 | -0.333 | -0.773 | -0.433 | -0.657 | -0.318 | -0.321 | -0.166 | -0.389 | -1.07 | 0.0395 | – |
| GATACAGGGGCAGCTAGAGGCCAGAGTATGGAAA | 0.509 | 0.442 | -0.18 | -0.917 | -0.0981 | -0.0351 | -0.216 | -0.106 | -0.394 | 1.57 | 1.18 | 2.18 | 1.15 | -0.0216 | 0.387 | -0.373 | -0.000725 | – |
| CAAACTAGGTCACGTAAGGTCAAAGTCGAATGAC | 8.55 | 9.19 | 2.78 | 1.76 | 2.46 | 6.83 | 2.57 | 6.43 | 1.84 | 5.38 | 5.56 | 7.3 | 7.46 | 2.68 | 6.84 | 5.19 | 4.03 | – |
| CAAACTAGGTCACGCAAGGTCAAAGTCGAATGAC | 8.48 | 9.3 | 4.39 | 5.78 | 5.5 | 7.23 | 3.2 | 6.68 | 4.04 | 5.5 | 5.54 | 6.98 | 7.6 | 3.02 | 6.98 | 4.21 | 4.65 | 6.9 |
| AATACAGGGTCATCGGAGGCCAGAGTACGCACAG | 2.24 | 4.03 | 1.88 | 1.83 | 2.39 | 5.97 | 0.898 | 4.9 | 1.32 | 4.47 | 4.26 | 5.91 | 5.05 | 3.51 | 6.76 | 1.96 | 3.88 | – |
| CAAACCAGGTCACCGGAAGGTCAAAGTCCGCATG | 5.78 | 6.75 | 1.83 | 1.5 | 9.32 | 6.5 | 3.77 | 8.09 | 3.77 | 5.33 | 5.65 | 8.7 | 7.24 | 3.06 | 7.56 | 4.28 | 3.95 | – |
| TTACCAAGGTGAGCTGAGGTCATTGATCCAACTC | 1.49 | 2.8 | -0.00582 | -0.0839 | 1.23 | 6.15 | 3.42 | 4.75 | 0.362 | 3.44 | 3.91 | 3.65 | 3.31 | 0.946 | 4.03 | 4.43 | 4.32 | 5.79 |
| GCATATAGGTAATACAAGATGAAAGTCCGATTGT | 4.04 | 2.21 | 1.01 | 1.1 | 0.319 | 0.0663 | 0.0386 | 0.202 | 0.786 | -0.216 | -0.399 | 0.381 | 0.572 | 0.287 | 0.469 | -0.636 | -0.117 | -0.0142 |
| CCTAGCAGGCCAATCTGGATCACTCAAGGCTTGA | 1.73 | 0.817 | -1.11 | -1.19 | -0.873 | -0.635 | -0.965 | -0.47 | -0.695 | 0.0834 | -0.439 | -0.153 | -0.148 | 0.159 | -0.35 | -0.7 | -0.867 | – |
| GGAACGAGGGCATTCGAGGTGATAGCATGGCGAT | 3.12 | 2.76 | 0.0817 | -0.391 | 0.378 | 2.36 | 0.0978 | 1.4 | -0.289 | 1.97 | 1.3 | 1.4 | 1.47 | 2.66 | 1.07 | 0.517 | 1.77 | – |
| TCTGCTAGGTCAACGAAGGTCAGCTAATCTGCTA | 4.15 | 4.53 | 0.834 | 0.313 | 3.51 | 5.64 | 0.241 | 4.51 | 0.797 | 4.95 | 5.28 | 5.51 | 6.42 | 1.14 | 4.18 | 1.69 | 1.38 | 4.97 |
| CGTCCAAGGTCAGCGAGGTCAGTGAATGCCGAGT | 3.43 | 3.81 | -0.776 | -0.834 | 4.66 | 6.03 | 11.6 | 5.42 | 1.25 | 5.45 | 5.62 | 6.74 | 7.69 | 3.3 | 6.29 | 4.19 | 6.64 | – |
| ACTCGGAGGACAAAGATCAGAGCTACGCCAGTGA | 0.131 | -0.127 | -1.09 | -0.113 | -0.398 | -0.522 | -0.433 | -0.384 | -0.637 | 0.778 | -0.272 | 0.568 | 0.931 | 0.426 | 0.18 | -0.696 | -0.571 | -0.289 |
| CTCGAAAGGTCGATTGAGGTGAGTATACGGATAA | 0.741 | 1.76 | -0.148 | 0.11 | 0.805 | 4.35 | 0.0799 | 3.05 | 0.109 | 3.67 | 2.68 | 3.71 | 3.34 | 1.66 | 3.46 | 0.93 | 0.553 | – |
| CTCGAAAGGTCGTTTGAGGTGAGTATACGGATAA | 0.353 | 1.91 | 1.09 | 0.474 | 1.54 | 5.25 | 0.584 | 4.16 | -0.088 | 3.89 | 3.19 | 4.34 | 3.76 | 2.94 | 4.56 | 1.76 | 2.79 | 4.84 |
| TAGCCTAGCTCAGATCGGGCCAGTATACGCTATA | -0.922 | -0.645 | -0.837 | -1.92 | -1.79 | -1.09 | -1.09 | -1.21 | -1.25 | -1.89 | -1.12 | -0.862 | -0.645 | -1.11 | -0.698 | -0.99 | -0.652 | – |
| CTCGAAAGGTCGTGCTCAGGTCAGTATACCAAAC | 1.1 | 2.14 | 1.37 | 1.38 | 3.94 | 5.57 | 1.25 | 6.37 | 0.951 | 4.41 | 4.16 | 7.03 | 4.92 | 2.37 | 5.35 | 2.7 | 2.45 | – |
| CAAACTAGGTCACTGAGGTCAAAGTCCGTGCGTA | 8.41 | 8.65 | 1.56 | 0.597 | 4.26 | 6.53 | 12.1 | 6.4 | 0.887 | 4.89 | 5.53 | 6.59 | 7.09 | 3.56 | 6.35 | 5.12 | 7.63 | 7.99 |
